Measured values from PubChem BioAssay.
The source made the active and inactive calls.

What was measured:
[1] = optical density shifts of acrAB sulA E. coli – strain DRC41, OD650, 48 h, E. coli filamentation inducer project, primary screen (AID 1152); settings: higher = more signal, called active from +8 up or from −8 down;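 further: E. coli MC1000 strain DRC41 lacking acrAB efflux pump and sulA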
[2] = probe aLefty1 binding on compound microarray – biochemical, small-molecule microarray, 635/667 nm fluorescence, primary screen (AID 1153); settings: higher = more signal;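 further: score merges spot fluorescence with signal-to-noise ratio from the scanned slide images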
[3] = plasmodial surface anion channel blockers, osmotic lysis – cell-based, P. falciparum Indochina, OD700, 1 h, primary screen (AID 1154); settings: P. falciparum Indochina infected RBC osmotic lysis, higher = more signal, called active from +8 up or from −8 down
[4] = plasmodial surface anion channel blockers, osmotic lysis – cell-based, P. falciparum Indochina, OD700, 2 h, primary screen (AID 1155);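 further: lysis reports solute entry through the parasite surface anion channel PSAC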; settings: P. falciparum Indochina infected erythrocytes, higher = more signal, called active from +8 up or from −8 down
[5] = changes in parasitized red cell lysis, either direction – P. falciparum Indochina, OD700, 3 h, PSAC antagonist project, primary screen (AID 1156); settings: P. falciparum-infected erythrocytes, osmotic lysis, higher = more signal, called active from +8 up or from −8 down
[6] = plasmodial surface anion channel blockers, osmotic lysis – cell-based, P. falciparum Indochina, OD700, 18 h, primary screen (AID 1157); settings: P. falciparum Indochina infected erythrocytes, osmotic lysis OD700, 18 h; higher = more signal, called active from +8 up or from −8 down
[7] = S6 kinase pathway phospho-S6 level changes – cell-based, A549, cytoblot, luminescence, serum-stimulated, primary screen (AID 1158); settings: 5 h, higher = more signal;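 further: serum-stimulated A549 lung adenocarcinoma cells; signal is phosphorylated S6 detected by cytoblot immunostaining with HRP secondary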
[8] = biological target: NADPH oxidase 2 (Homo sapiens) (UniProt P04839); assay: compounds shifting NOX2 Amplex Red fluorescence – cell-based, HEK293-NOX2, PMA-stimulated, NOX inhibitor project, primary screen (AID 1159); settings: 45 min, higher = more signal, called active from +8 up or from −8 down; further: test concentration not given here
[9] = biological target: NADPH oxidase 4 (Homo sapiens) (UniProt Q9NPH5); assay: compounds shifting NOX4 Amplex Red fluorescence – cell-based, HEK293-NOX4, tetracycline-induced, NOX inhibitor project, primary screen (AID 1160); settings: HEK293-NOX4, Amplex Red H2O2 fluorescence, 45 min; higher = more signal, called active from +8 up or from −8 down
[10] = biological target: NADPH oxidase 5 (Homo sapiens) (UniProt Q96PH1); assay: compounds shifting NOX5 Amplex Red fluorescence – cell-based, HEK293-NOX5, NOX inhibitor project, primary screen (AID 1161); settings: HEK293-NOX5, ionomycin, 45 min, higher = more signal
[11] = compound effects on lung adenocarcinoma cell viability – A549, calcein-AM fluorescence, 48 h, basal, profiling panel (AID 1162); settings: higher = more signal; further: test concentration not given here
[12] = compound effects on differentiated 3T3-L1 adipocyte viability – cell-based, 3T3-L1 adipocytes, calcein-AM fluorescence, 48 h, basal, profiling panel (AID 1163); settings: 3T3-L1 adipocytes viability, higher = more signal; further: test concentration not given here
[13] = compound effects on hepatocellular carcinoma cell viability – HepG2, calcein-AM fluorescence, 48 h, basal, profiling panel (AID 1164); settings: higher = more signal; further: test concentration not given here
[14] = compound effects on multiple myeloma cell viability – MM1S, calcein-AM fluorescence, 48 h, basal, profiling panel (AID 1165); settings: higher = more signal;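 further: viability of MM1S multiple myeloma cells under basal unstimulated conditions; test concentration not given here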
[15] = calcein-AM signal in unstimulated myeloma cells – cell-based, calcein-AM fluorescence, 48 h, PK04 Diversity Set, profiling panel (AID 1166); settings: RPMI8226 myeloma viability, higher = more signal;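 further: cells grown under basal conditions without added stimulus; test concentration not given here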
[16] = JC-1 mitochondrial signal, unstimulated HepG2 cells – cell-based, JC-1 fluorescence, 24 h, 100 nL compound, profiling panel (AID 1167); settings: HepG2 mitochondrial potential, higher = more signal; further: test concentration not given here
[17] = JC-1 mitochondrial signal, unstimulated adipocytes – cell-based, JC-1 fluorescence, 3T3-L1 adipocytes, 24 h, 100 nL compound, profiling panel (AID 1168); settings: JC-1 mitochondrial fluorescence, higher = more signal, called active from +8 up or from −8 down; further: test concentration not given here
[18] = JC-1 mitochondrial signal, unstimulated myeloma cells – cell-based, JC-1 fluorescence, RPMI8226, 24 h, 100 nL compound, profiling panel (AID 1169); settings: JC-1 mitochondrial potential fluorescence, higher = more signal; further: test concentration not given here
[19] = JC-1 mitochondrial signal, unstimulated MM1S myeloma – cell-based, JC-1 fluorescence, 24 h, 100 nL compound, profiling panel (AID 1170); settings: MM1S mitochondrial potential, higher = more signal; further: test concentration not given here
[20] = resazurin metabolic signal in A549 cells – cell-based, resazurin fluorescence, 24 h, PK04 Diversity Set, profiling panel (AID 1171); settings: A549 viability, higher = more signal, called active from +8 up or from −8 down; further: test concentration not given here

NADPH oxidase 4 (Homo sapiens), sequence (Q9NPH5 whole entry, looked up): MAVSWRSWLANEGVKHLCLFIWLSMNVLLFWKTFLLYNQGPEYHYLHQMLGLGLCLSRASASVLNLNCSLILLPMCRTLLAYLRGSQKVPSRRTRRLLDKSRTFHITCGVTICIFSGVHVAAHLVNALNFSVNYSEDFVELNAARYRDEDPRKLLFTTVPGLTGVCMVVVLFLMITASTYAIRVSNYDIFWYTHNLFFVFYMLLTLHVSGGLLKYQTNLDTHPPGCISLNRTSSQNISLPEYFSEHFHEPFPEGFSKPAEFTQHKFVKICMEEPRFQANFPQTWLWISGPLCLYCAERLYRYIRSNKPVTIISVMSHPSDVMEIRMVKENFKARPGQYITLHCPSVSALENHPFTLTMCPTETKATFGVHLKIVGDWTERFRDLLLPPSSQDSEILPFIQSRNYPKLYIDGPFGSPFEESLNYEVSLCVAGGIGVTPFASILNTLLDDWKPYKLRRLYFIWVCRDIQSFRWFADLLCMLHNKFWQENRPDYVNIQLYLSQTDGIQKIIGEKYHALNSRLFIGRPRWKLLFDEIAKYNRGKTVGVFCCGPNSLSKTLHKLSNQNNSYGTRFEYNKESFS
NADPH oxidase 2 (Homo sapiens), sequence (P04839 whole entry, looked up): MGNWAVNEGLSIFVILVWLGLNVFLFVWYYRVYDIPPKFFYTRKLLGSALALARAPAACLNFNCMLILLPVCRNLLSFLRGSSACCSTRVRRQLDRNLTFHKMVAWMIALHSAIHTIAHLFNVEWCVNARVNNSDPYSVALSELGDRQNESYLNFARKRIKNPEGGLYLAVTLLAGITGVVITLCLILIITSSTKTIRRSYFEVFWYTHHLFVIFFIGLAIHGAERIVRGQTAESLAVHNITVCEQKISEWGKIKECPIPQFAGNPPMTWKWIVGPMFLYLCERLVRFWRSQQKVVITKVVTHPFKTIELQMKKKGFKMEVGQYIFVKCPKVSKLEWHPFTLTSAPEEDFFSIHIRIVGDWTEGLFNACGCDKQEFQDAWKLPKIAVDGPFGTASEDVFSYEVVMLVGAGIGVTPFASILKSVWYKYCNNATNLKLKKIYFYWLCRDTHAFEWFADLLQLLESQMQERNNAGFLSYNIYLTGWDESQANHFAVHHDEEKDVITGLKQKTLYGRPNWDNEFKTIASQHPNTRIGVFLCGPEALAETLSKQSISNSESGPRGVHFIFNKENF
NADPH oxidase 5 (Homo sapiens), sequence (Q96PH1 whole entry, looked up): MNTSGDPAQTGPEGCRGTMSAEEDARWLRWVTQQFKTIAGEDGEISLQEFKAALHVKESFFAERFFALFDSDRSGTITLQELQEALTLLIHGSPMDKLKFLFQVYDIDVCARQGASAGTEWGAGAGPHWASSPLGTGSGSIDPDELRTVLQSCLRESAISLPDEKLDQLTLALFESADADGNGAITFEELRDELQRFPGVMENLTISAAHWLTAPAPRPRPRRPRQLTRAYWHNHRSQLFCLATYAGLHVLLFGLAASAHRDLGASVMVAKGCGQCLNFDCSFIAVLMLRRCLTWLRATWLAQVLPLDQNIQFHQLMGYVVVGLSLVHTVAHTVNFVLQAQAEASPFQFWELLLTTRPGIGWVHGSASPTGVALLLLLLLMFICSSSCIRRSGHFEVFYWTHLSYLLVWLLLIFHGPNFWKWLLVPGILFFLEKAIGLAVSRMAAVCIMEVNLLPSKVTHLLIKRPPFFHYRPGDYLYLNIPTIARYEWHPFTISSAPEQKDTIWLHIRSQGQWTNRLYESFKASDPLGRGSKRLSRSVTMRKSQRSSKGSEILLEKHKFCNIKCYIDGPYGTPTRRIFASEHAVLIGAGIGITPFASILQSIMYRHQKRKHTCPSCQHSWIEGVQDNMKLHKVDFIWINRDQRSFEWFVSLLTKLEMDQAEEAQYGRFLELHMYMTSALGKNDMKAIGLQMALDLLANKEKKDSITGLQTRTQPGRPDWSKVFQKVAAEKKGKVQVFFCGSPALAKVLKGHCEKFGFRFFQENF

O=C(NCC(O)CO)[C@@]1(Cc2ccccc2)COC(c2ccc(OCCCO)cc2)=N1 (stereo not given in full)
z-score [1]: 0.712 (inactive) | composite z-score [2]: -0.266 | z-score [3]: 8.57 (active) | z-score [4]: 0.648 (inactive) | z-score [5]: 2.87 (inactive) | z-score [6]: 0.472 (inactive) | z-score [7]: -0.404 | z-score [8]: -0.44 (inactive) | z-score [9]: 0.82 (inactive) | z-score [10]: 0.132 | z-score [11]: -0.0736 | z-score [12]: -0.183 | z-score [13]: -0.283 | z-score [14]: -0.467 | z-score [15]: -0.164 | z-score [16]: -0.201 | z-score [17]: -0.817 (inactive) | z-score [18]: -0.805 | z-score [19]: -0.89 | z-score [20]: -0.0991 (inactive)

NC(=O)NCC#Cc1ccc2c(c1)[C@]1(C(=O)N2)[C@H](C(=O)NC[C@H](O)c2ccccc2)[C@H]2C(=O)O[C@H](c3ccccc3)[C@H](c3ccccc3)N2[C@@H]1c1ccccc1OCCO
z-score [1]: 2.23 (inactive) | composite z-score [2]: 0.157 | z-score [3]: 1.15 (inactive) | z-score [4]: -0.658 (inactive) | z-score [5]: 0.0336 (inactive) | z-score [6]: -2.16 (inactive) | z-score [7]: 1.5 | z-score [8]: 0.121 (inactive) | z-score [9]: -1.95 (inactive) | z-score [10]: -1.81 | z-score [11]: -0.321 | z-score [12]: 1.02 | z-score [13]: -0.252 | z-score [14]: 0.325 | z-score [15]: -0.636 | z-score [16]: -1.64 | z-score [17]: 1.34 (inactive) | z-score [18]: -0.0808 | z-score [19]: -1.01 | z-score [20]: 1.02 (inactive)

CC(C)C[C@@H]1NC(=O)[C@@H]2C[C@H](C(=O)NCCCCN(C)C)[C@H](c3ccc(O)cc3)N2C1=O
z-score [1]: -0.0654 (inactive) | composite z-score [2]: -0.0655 | z-score [3]: -0.202 (inactive) | z-score [4]: -0.241 (inactive) | z-score [5]: -0.689 (inactive) | z-score [6]: -0.189 (inactive) | z-score [7]: 0.0488 | z-score [8]: -0.298 (inactive) | z-score [9]: 0.167 (inactive) | z-score [10]: 0.21 | z-score [11]: -0.583 | z-score [12]: -0.339 | z-score [13]: -0.375 | z-score [14]: 0.12 | z-score [15]: 0.579 | z-score [16]: -1.26 | z-score [17]: -0.0811 (inactive) | z-score [18]: -0.0507 | z-score [19]: 0.218 | z-score [20]: 0.408 (inactive)

Cc1c(NC(=O)/C(C#N)=C/C=C/c2ccccc2)c(=O)n(-c2ccccc2)n1C
z-score [1]: 0.813 (inactive) | composite z-score [2]: -0.213 | z-score [3]: 1.96 (inactive) | z-score [4]: 0.379 (inactive) | z-score [5]: 0.0643 (inactive) | z-score [6]: 0.205 (inactive) | z-score [7]: -0.25 | z-score [8]: -0.328 (inactive) | z-score [9]: 0.0418 (inactive) | z-score [10]: 0.649 | z-score [11]: -0.864 | z-score [12]: 0.287 | z-score [13]: 0.458 | z-score [14]: 0.142 | z-score [15]: 0.24 | z-score [16]: -1.05 | z-score [17]: -0.113 (inactive) | z-score [18]: 0.305 | z-score [19]: 0.56 | z-score [20]: -0.2 (inactive)

CCCCCCC#C[Si](O[C@H](c1ccccc1)c1cn([C@H](C)c2ccccc2)nn1)(C(C)C)C(C)C
z-score [1]: 2.21 (inactive) | composite z-score [2]: -0.234 | z-score [3]: 1.18 (inactive) | z-score [4]: -0.0458 (inactive) | z-score [5]: -0.0391 (inactive) | z-score [6]: -0.0352 (inactive) | z-score [7]: 0.138 | z-score [8]: 0.054 (inactive) | z-score [9]: -0.749 (inactive) | z-score [10]: 0.268 | z-score [11]: -0.577 | z-score [12]: -1.2 | z-score [13]: 0.0417 | z-score [14]: 0.227 | z-score [15]: 0.0204 | z-score [16]: 3.36 | z-score [17]: -0.0744 (inactive) | z-score [18]: -0.846 | z-score [19]: -1.19 | z-score [20]: 2.74 (inactive)

COC(=O)[C@@]1(Cc2ccc(OC)cc2)[C@H]2c3cc(C(=O)N(C)C)n(CCSCCO)c3C[C@H]2CN1C(=O)c1ccccc1
z-score [1]: -0.641 (inactive) | composite z-score [2]: 0.0391 | z-score [3]: 2.02 (inactive) | z-score [4]: 0.0187 (inactive) | z-score [5]: 0.453 (inactive) | z-score [6]: 0.641 (inactive) | z-score [7]: -0.368 | z-score [8]: 0.393 (inactive) | z-score [9]: 0.978 (inactive) | z-score [10]: -0.24 | z-score [11]: -0.46 | z-score [12]: -0.774 | z-score [13]: 0.595 | z-score [14]: -2.12 | z-score [15]: -0.254 | z-score [16]: 1.47 | z-score [17]: -0.358 (inactive) | z-score [18]: 0.179 | z-score [19]: -1.07 | z-score [20]: -0.494 (inactive)

O=C(NCC(O)CO)[C@]1(CCS(=O)(=O)c2ccccc2)N=C(c2ccc(OCCCO)cc2)O[C@@H]1c1ccccc1 (stereo not given in full)
z-score [1]: -0.374 (inactive) | composite z-score [2]: 0.0371 | z-score [3]: 25.6 (active) | z-score [4]: 6.78 (inactive) | z-score [5]: 1.61 (inactive) | z-score [6]: 0.987 (inactive) | z-score [7]: -0.516 | z-score [8]: 1.4 (inactive) | z-score [9]: 0.762 (inactive) | z-score [10]: -0.186 | z-score [11]: -0.206 | z-score [12]: -0.13 | z-score [13]: -0.635 | z-score [14]: -0.37 | z-score [15]: -0.33 | z-score [16]: 0.22 | z-score [17]: -1.3 (inactive) | z-score [18]: -0.213 | z-score [19]: -0.824 | z-score [20]: 0.562 (inactive)

CCCCN1CC=CC23O[C@@H]4C=CCCOC(=O)C4[C@H]2C(=O)N(CCCO)[C@@H]3C1=O (stereo not given in full)
z-score [1]: 0.62 (inactive) | composite z-score [2]: -0.321 | z-score [3]: 0.158 (inactive) | z-score [4]: -1.01 (inactive) | z-score [5]: 0.224 (inactive) | z-score [6]: -1.34 (inactive) | z-score [7]: 0.243 | z-score [8]: -0.168 (inactive) | z-score [9]: -1.73 (inactive) | z-score [10]: -1.34 | z-score [11]: 0.146 | z-score [12]: 1.53 | z-score [13]: -0.365 | z-score [14]: 0.438 | z-score [15]: -0.913 | z-score [16]: -0.798 | z-score [17]: -0.562 (inactive) | z-score [18]: -0.781 | z-score [19]: -0.148 | z-score [20]: -0.834 (inactive)

O=C1O[C@@H](c2ccccc2)[C@@H](c2ccccc2)N2[C@@H](c3ccc(O)cc3)[C@]3(C(=O)Nc4ccc(C#CCCO)cc43)[C@@H](C(=O)O)[C@H]12
z-score [1]: 0.742 (inactive) | composite z-score [2]: 1.99 | z-score [3]: 2.28 (inactive) | z-score [4]: 0.62 (inactive) | z-score [5]: 1.22 (inactive) | z-score [6]: 0.614 (inactive) | z-score [7]: -0.29 | z-score [8]: 0.645 (inactive) | z-score [9]: -1.2 (inactive) | z-score [10]: 1.21 | z-score [11]: 1.18 | z-score [12]: 0.352 | z-score [13]: 1.41 | z-score [14]: -1.34 | z-score [15]: -0.16 | z-score [16]: 0.767 | z-score [17]: -1.02 (inactive) | z-score [18]: -0.342 | z-score [19]: -0.29 | z-score [20]: 0.492 (inactive)
